DAX1 inh-1 – DAX1 (NR0B1) inhibitors on StAR promoter, primary screen, cell-based, luminescence, SF-1 (NR5A1), full-length DAX-1. HEK293T StAR-luciferase reporter, SF-1/DAX-1 repression relief. inhibition, % at 6.8 µM. 370,000 tested, 1.1% active. AID 652010, 2013;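 active = inhibition above the mean over all tested compounds plus 3 SD, cut at about 3.6% in these data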;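 note: 0% = DAX-1 cells with DMSO and 100% = cells lacking DAX-1 with DMSO; higher inhibition means more luminescence from relief of DAX-1 repression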
hcDAF-12 act – H. contortus DAF-12 nuclear receptor activators, primary screen, cell-based, luminescence, HEK293, lit1-tk-luc reporter | activation, % at 6.8 µM | AID 652067, 2013 | HEK293 hcDAF-12 lit1-tk-luc reporter; 0% DMSO, 100% Δ7-dafachronic acid | 370,000 tested, 1.4% active;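 active = activation above the mean of all tested compounds plus 3 SD, cut at about 5.5% in these data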;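 note: 100% = response to 3 µM Δ7-dafachronic acid high control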
ssDAF-12 act – S. stercoralis DAF-12 nuclear receptor activators, primary screen, cell-based, luminescence, HEK293, GRIP1 co-expression, lit1-tk-luc; HEK293 ssDAF-12/GRIP1 lit1-tk-luc reporter; % of 3 µM dafachronic acid response; activation, % at 6.8 µM; 370,000 tested, 1% active; AID 652126, 2013;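 active = activation above the mean over all tested compounds plus 3 SD, cut at about 0.9% in these data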;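 note: 0% = DMSO-only wells and 100% = 3 µM delta7-dafachronic acid wells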
DAX1 inh-2 – DAX1 (NR0B1) inhibitors, primary screen, cell-based, HEK293, Gal4-DAX1, luciferase luminescence; Nuclear receptor subfamily 0 group B member 1 (Homo sapiens), P51843; HEK293 Gal4-DAX1 luciferase reporter; inhibition, % at 6.75 µM; 340,000 tested, 0.99% active; AID 504766, 2011;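 active = inhibition above the mean over all tested compounds plus 3 SD, cut at about 4.2% in these data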;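 note: 0% = DAX1-transfected cells with DMSO and 100% = empty-vector control cells with DMSO; inhibition shows as a rise in luminescence from relieved DAX1 repression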
Target sequence (P51843 207-470 limits assumed): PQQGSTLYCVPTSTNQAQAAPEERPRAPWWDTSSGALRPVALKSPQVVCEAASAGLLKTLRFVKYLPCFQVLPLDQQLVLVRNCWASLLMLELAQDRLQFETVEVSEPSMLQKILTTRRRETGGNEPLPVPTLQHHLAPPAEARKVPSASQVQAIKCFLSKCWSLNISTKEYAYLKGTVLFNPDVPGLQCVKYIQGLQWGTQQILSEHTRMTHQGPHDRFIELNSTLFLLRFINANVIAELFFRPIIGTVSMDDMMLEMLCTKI
hgDAF12 agonist – H. glycines DAF-12 receptor agonists, primary screen, cell-based, luminescence, HEK293, GAL4 fusion, UAS-luciferase; 370,000 tested, 1.8% active; activation, % at 6.8 µM; Nuclear hormone receptor DAF-12 (Heterodera glycines), GAL4 fusion; AID 687014, 2013; HEK293 GAL4-hgDAF12 UAS-luciferase reporter, agonist luminescence; normalized to butyrate control;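 active = activation above a cutoff set at the mean of all screened compounds plus 3 SD, cut at about 10% in these data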;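 note: 0% = DMSO wells and 100% = sodium butyrate wells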
Starred values were filed as active, the others as inactive; . = no result given. Most compounds without a hit are left out; they make up all but 4.1% or so of the library.

SMILES | DAX1 inh-1 | hcDAF-12 act | ssDAF-12 act | DAX1 inh-2 | hgDAF12 agonist
CCN(C[C@H]1N[C@@](C)(C(=O)OC)[C@H]2C(=O)N(Cc3ccccc3)C(=O)[C@@H]12)C(=O)C1CCCCC1 | -1 | -1 | -1 | -2 | -3
O=C(C[n+]1cc(-c2ccc(F)cc2)n2c1CCC2)c1cccs1 | 0 | 1 | -1 | 6.7* | 1
O=C(NC1CCCCC1)C(C1CC1)n1c(=O)c(-c2ccco2)nc2ccccc21 (centres undefined) | 0 | 0 | 1.9* | . | -3
CCOc1cc2c(cc1/C=C/C(=O)O)OC(C)C2 (centres undefined) | -1 | -2 | -1 | 4.7* | -4
Cc1cccc(NC(=O)C2C3CCCCC32)c1 (centres undefined) | 0 | 0 | -1 | 5.5* | 4
CC(=O)n1cc(Nc2ccccc2C(=O)O)c2ccccc21 | 1 | 2 | 0.9* | 0 | 2
CCc1ccc(C2=NN(C(=O)CCC(=O)O)C(c3cccs3)C2)cc1 (centres undefined) | -1 | 1 | 0 | 4.7* | 6
Cc1ccc(C(=O)Nc2cnc3ccccn3c2=O)cc1 | 4.0* | 2 | -1 | 1 | 8
CCN(CC)C(=O)c1ccc(/C=C/c2c[nH]c3ccccc23)[n+](C)c1 | 1 | 2 | 1.6* | 0 | 2
Clc1ccc([C@H]2OC[C@@]3(CNCC4CC4)CS[C@H](c4ccc(Cl)cc4)N23)cc1 | 1 | -1 | -1 | . | 0
COc1ccc(-c2ncncc2-c2ccccc2)c(O)c1 | 0 | -2 | -1 | 1 | 3
COc1ccc(OC)c(NC(=O)Nc2ccc3c(c2)CCC3)c1 | -1 | -3 | 0 | -1 | 1
Nc1[nH]c(C(=O)c2ccccc2)c(-c2ccccc2C(F)(F)F)c1C(=O)c1c[nH]c2ccccc12 | -1 | 3 | 1 | . | 1
O=C(NCCc1ccc(Cl)cc1)c1ccc2ccccc2n1 | 0 | 6.0* | -1 | 0 | 5
COC(=O)[C@]1(CC(C)C)NC=C(C(=O)c2ccccc2)[C@@H]1c1cccc(C(F)(F)F)c1 | 0 | 1 | -1 | . | 3
Cc1cc(C)n(-c2cc(N3CCOCC3)ncn2)n1 | -1 | -2 | -1 | 0 | -1
Cc1cc(-c2n[nH]c(=S)n2N=Cc2cc(Br)ccc2F)n[nH]1 | 0 | -1 | -2 | . | 6
Clc1ccccc1CSc1cc2c(nn1)-c1ccccc1CC2 | 2 | 4 | 0 | 1 | 11*
COc1ccc(/C=C/C2=CC(C)(C)NC(=S)N2)cc1OC | 0 | -2 | -1 | -1 | -3
CC1=CN2C(c3cccc([N+](=O)[O-])c3)=NON(c3ccc(C)cn3)C2C=C1 (centres undefined) | -1 | 0 | -1 | . | -3
Cc1cc(NC(=O)CSc2nc(N)c(NC(=O)c3ccccc3F)c(=O)[nH]2)no1 | -2 | 1 | 0.9* | 0 | -1
CC(C)c1cccc(-c2csc(C(C)(O)c3ccc(F)c(F)c3)n2)c1 (centres undefined) | 0 | 0 | -2 | . | 1
Cc1ccc(S(=O)(=O)N(C)CC(=O)N2CCN(Cc3ccccc3)CC2)cc1 | -1 | 1 | -1 | 5.0* | -2
CCc1ccc(NC(=O)NCC2CCN(Cc3cccc(Cl)c3)CC2)cc1 | 0 | 1 | -2 | -1 | 3
C=CC[C@@H](CC(=O)N(CCO)Cc1ccccc1)C(=O)N[C@@H](C)COC(=O)[C@@H](CC=C)Cc1ccc(F)cc1 | -1 | -3 | -2 | 0 | -4
COc1cc2ccc(-c3ccc4ccccc4n3)cc2cc1OC | 1 | 1 | -1 | 2 | 6
Cc1noc(NS(=O)(=O)c2ccc(N/C=C\C(=O)c3cccc4ccccc34)cc2)c1C | 2 | 1 | 0 | 6.6* | 1
CCOC1CCCc2oc(-c3ccc(OC)cc3)c(C#CCCO)c21 (centres undefined) | 0 | -2 | -1 | . | 0
COC(=O)[C@@]1(Sc2ccc(C)cc2)CC(=O)N(c2ccccc2)[C@@H]1c1ccccc1 | -8 | -3 | -1 | . | -6
O=C(/C(=C\c1ccccc1)c1nc2ccccc2[nH]1)c1ccc(Cl)cc1 | 1 | 1 | 0 | 0 | 11*

Compound activity: PubChem, The Scripps Research Institute Molecular Screening Center
